Test results as given in PubChem BioAssay (NCI).
This is part of a sample that, as a whole, favours compounds with a hit. Of some 79,000 tested, about 15% had one in any assay. Calls of active or inactive are those of the source. No stated cut-off is given here; in the data, active means growth inhibition above about 70%; inactive means the rest.

Legend:
[1] = NCI Yeast Anticancer Drug Screen. Data for the rad52 strain (AID 147);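 further: 0% = growth of vehicle-treated control cultures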; details: S. cerevisiae rad52 mutant growth inhibition, stronger effect = higher value
In short: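 Compounds are applied to a genetically defined yeast strain lacking normal DNA damage repair, and inhibition of growth is expressed relative to cultures given vehicle only.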

[2] = NCI Yeast Anticancer Drug Screen. Data for the wt1 strain (AID 149);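 further: 0% = growth of vehicle-treated wt1 cultures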; details: S. cerevisiae wt1 strain (SPY 50644) growth inhibition, stronger effect = higher value
In short: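 Growth inhibition read against vehicle controls after compound exposure of the wt1 yeast strain.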

[3] = NCI Yeast Anticancer Drug Screen. Data for the rad50EPP+ strain (AID 151);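 further: 0% = growth of vehicle-treated control cultures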; details: S. cerevisiae rad50 mutant strain, stronger effect = higher value
In short: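 Compounds were applied to the rad50EPP+ yeast strain, which bears a defined DNA repair alteration, and growth inhibition was determined relative to vehicle-treated cultures.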

[4] = NCI Yeast Anticancer Drug Screen. Data for the rad50 strain (AID 155);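 further: 0% = growth of vehicle-only cultures of the same strain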; details: S. cerevisiae rad50 strain growth inhibition, stronger effect = higher value
In short: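 Readout: growth inhibition relative to vehicle-treated cultures. Compound exposure was carried out in a genetically defined yeast strain deficient in DNA damage repair.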

[5] = NCI Yeast Anticancer Drug Screen. Data for the mec2-1 strain (AID 157); details: S. cerevisiae mec2-1 strain, stronger effect = higher value
In short: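 Strain: mec2-1 (DNA repair/cell cycle alteration). Compound exposure, then growth measured; inhibition expressed relative to vehicle.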

[6] = NCI Yeast Anticancer Drug Screen. Data for the rad14 strain (AID 159);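 further: 0% = growth of vehicle-treated control cultures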; details: S. cerevisiae rad14 strain growth inhibition, stronger effect = higher value
In short: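 Growth inhibition vs vehicle controls; genetically altered yeast strain (DNA damage repair defect) treated with test compounds.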

[7] = NCI Yeast Anticancer Drug Screen. Data for the CLN2oe strain (AID 163);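 further: 0% = growth of vehicle-only control cultures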; details: S. cerevisiae CLN2oe strain, stronger effect = higher value
In short: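 Growth of a genetically modified yeast strain is measured after compound exposure and compared with cultures given vehicle alone.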

[8] = NCI Yeast Anticancer Drug Screen. Data for the bub3 strain (AID 167); details: S. cerevisiae bub3 mutant strain, stronger effect = higher value
In short: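 Readout: yeast growth inhibition, expressed relative to vehicle-only wells. The test organism is a mutant strain from a panel with lesions in DNA repair or checkpoint genes.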

[9] = NCI Yeast Anticancer Drug Screen. Data for the wt2 strain (AID 169);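 further: 0% = growth of vehicle-treated yeast cultures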; details: S. cerevisiae wt2 strain growth inhibition, stronger effect = higher value
In short: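 This strain belongs to a panel of yeast strains with defined genetic alterations in DNA damage repair or cell cycle control. Compounds are applied, and growth inhibition is measured against vehicle-treated cultures.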

[10] = NCI Yeast Anticancer Drug Screen. Data for the mlh1 strain (AID 171);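 further: 0% = growth of vehicle-treated control cultures of the same strain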; details: S. cerevisiae mlh1 strain growth inhibition, stronger effect = higher value
In short: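 Growth of the mutant yeast strain after compound exposure, expressed as inhibition relative to vehicle-only controls.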

[11] = NCI Yeast Anticancer Drug Screen. Data for the sgs1 strain (AID 173);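 further: 0% = growth of vehicle-only control cultures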; details: S. cerevisiae sgs1 mutant, stronger effect = higher value
In short: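 Growth of a yeast strain bearing a defined genetic alteration is measured after compound treatment. Inhibition is expressed relative to vehicle-only controls.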

[12] = NCI Yeast Anticancer Drug Screen. Data for the rad18 strain (AID 177); details: S. cerevisiae rad18 mutant growth inhibition, stronger effect = higher value
In short: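 Growth of the mutant yeast strain after compound exposure, normalised to vehicle-only cultures.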

[13] = NCI Yeast Anticancer Drug Screen. Data for the sgs1 mgt1 strain (AID 161);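 further: 0% = growth of cultures given vehicle only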; details: S. cerevisiae sgs1 mgt1 strain, stronger effect = higher value
In short: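 Genetically altered yeast, compound exposure, growth inhibition relative to vehicle.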

[14] = NCI Yeast Anticancer Drug Screen. Data for the cln2 rad14 strain (AID 165);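 further: 0% = growth equal to vehicle treated cultures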; details: S. cerevisiae cln2 rad14 strain, stronger effect = higher value
In short: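 Compounds are applied to the cln2 rad14 yeast strain, and growth is then compared with that of vehicle-treated cultures to give inhibition.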

[15] = NCI Yeast Anticancer Drug Screen. Data for the mlh1 rad18 strain (AID 175); details: S. cerevisiae mlh1 rad18 strain growth inhibition, stronger effect = higher value
In short: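 Read-out is yeast growth inhibition, calculated against vehicle-only controls. The compound was applied to a strain engineered with DNA damage repair alterations.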

[16] = NCI Yeast Anticancer Drug Screen. Data for the mgt1 strain (AID 153); details: S. cerevisiae mgt1 mutant growth inhibition, stronger effect = higher value
In short: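 Strain: mgt1 yeast, one of a set carrying defined DNA damage repair or cell cycle control alterations. Compound-treated growth compared with vehicle.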

[17] = at 5.0 µM (retest, dose inferred, filed as 0.5)
[18] = at 50.0 µM (retest, dose inferred, filed as 5.0)

Measured: growth inhibition

CN(C)/N=N/c1nc[nH]c1C(N)=O
inactive: [1]; at 1.2 µM -2% | [1]; at 3.7 µM 1% | [1]; at 11.0 µM 8% | [1]; at 33.0 µM 31% | [2]; at 1.2 µM 0% | [2]; at 3.7 µM -1% | [2]; at 11.0 µM -3% | [2]; at 33.0 µM -1% | [3]; at 1.2 µM -3% | [3]; at 3.7 µM -2% | [3]; at 11.0 µM 0% | [3]; at 33.0 µM 8% | [3]; at 100.0 µM 32% | [4]; at 1.2 µM -2% | [4]; at 3.7 µM 0% | [4]; at 11.0 µM 7% | [4]; at 33.0 µM 20% | [5]; at 1.2 µM 0% | [5]; at 3.7 µM 0% | [5]; at 11.0 µM 1% | [5]; at 33.0 µM 5% | [6]; at 1.2 µM -2% | [6]; at 3.7 µM -2% | [6]; at 11.0 µM 0% | [6]; at 33.0 µM -1% | [7]; at 1.2 µM 1% | [7]; at 3.7 µM 2% | [7]; at 11.0 µM 0% | [7]; at 33.0 µM 0% | [8]; at 1.2 µM 2% | [8]; at 3.7 µM 1% | [8]; at 11.0 µM -2% | [8]; at 33.0 µM 46% | [9]; at 1.2 µM -5% | [9]; at 3.7 µM -1% | [9]; at 11.0 µM -2% | [9]; at 33.0 µM -2% | [10]; at 1.2 µM -2% | [10]; at 3.7 µM -2% | [10]; at 11.0 µM 0% | [10]; at 33.0 µM 0% | [11]; at 1.2 µM -1% | [11]; at 3.7 µM -2% | [11]; at 11.0 µM 1% | [11]; at 33.0 µM 6% | [12]; at 1.2 µM -3% | [12]; at 3.7 µM 0% | [12]; at 11.0 µM 8% | [12]; at 33.0 µM 42%
active: [1]; at 100.0 µM 95% | [2]; at 100.0 µM 88% | [4]; at 100.0 µM 97% | [5]; at 100.0 µM 98% | [6]; at 100.0 µM 98% | [7]; at 100.0 µM 99% | [8]; at 100.0 µM 96% | [9]; at 100.0 µM 98% | [10]; at 100.0 µM 97% | [11]; at 100.0 µM 98% | [12]; at 100.0 µM 98%

CCOC(=O)C1=C(C)NC(C)=C(C(=O)OCC)C1c1ccc(Cl)cc1
active: [1]; at 11.0 µM 92% | [1]; at 33.0 µM 78% | [1]; at 100.0 µM 92% | [2]; at 100.0 µM 94% | [4]; [17] 98% | [4]; at 11.0 µM 93% | [4]; at 33.0 µM 88% | [4]; [18] 100% | [4]; at 50.0 µM 90.2% | [4]; at 100.0 µM 89% | [5]; [17] 99% | [5]; at 11.0 µM 70% | [5]; at 33.0 µM 70% | [5]; [18] 99% | [5]; at 50.0 µM 91.5% | [5]; at 100.0 µM 92% | [6]; at 11.0 µM 85% | [6]; at 33.0 µM 82% | [6]; at 100.0 µM 93% | [13]; [18] 98% | [7]; at 33.0 µM 83% | [7]; at 100.0 µM 88% | [14]; [18] 98% | [8]; at 11.0 µM 85% | [8]; at 33.0 µM 81% | [8]; [18] 98% | [8]; at 100.0 µM 93% | [9]; at 11.0 µM 74% | [9]; at 33.0 µM 85% | [9]; at 100.0 µM 96% | [10]; at 33.0 µM 84% | [10]; at 100.0 µM 92% | [11]; at 11.0 µM 73% | [11]; at 33.0 µM 89% | [11]; at 100.0 µM 95% | [15]; [17] 100% | [15]; [18] 100% | [15]; at 50.0 µM 90.2% | [12]; at 11.0 µM 93% | [12]; at 33.0 µM 89% | [12]; at 100.0 µM 92%
inactive: [1]; at 1.2 µM -13% | [1]; at 3.7 µM 6% | [2]; at 1.2 µM -23% | [2]; at 3.7 µM -10% | [2]; at 11.0 µM 33% | [2]; at 33.0 µM 60% | [3]; at 1.2 µM 6% | [3]; at 3.7 µM 4% | [3]; at 11.0 µM 16% | [3]; at 33.0 µM 0% | [3]; at 100.0 µM -8% | [4]; at 1.2 µM 14% | [4]; at 3.7 µM 35% | [5]; at 1.2 µM -9% | [5]; at 3.7 µM -5% | [6]; at 1.2 µM -14% | [6]; at 3.7 µM -6% | [13]; [17] -1% | [7]; at 1.2 µM -4% | [7]; at 3.7 µM -10% | [7]; at 11.0 µM 49% | [14]; [17] 27% | [8]; at 1.2 µM 20% | [8]; at 3.7 µM 44% | [8]; [17] 47% | [9]; at 1.2 µM -3% | [9]; at 3.7 µM -10% | [10]; at 1.2 µM -27% | [10]; at 3.7 µM -9% | [10]; at 11.0 µM 44% | [11]; at 1.2 µM 13% | [11]; at 3.7 µM 19% | [12]; at 1.2 µM 4% | [12]; at 3.7 µM 14%

N=C(N)c1ccc(N=Nc2c(O)ccc3c2[nH]c2ccccc23)cc1
active: [2]; at 33.0 µM 95% | [2]; at 100.0 µM 97% | [3]; at 33.0 µM 87% | [3]; at 100.0 µM 95% | [16]; at 33.0 µM 95% | [16]; at 100.0 µM 95% | [4]; at 11.0 µM 91% | [4]; at 33.0 µM 95% | [4]; [18] 98% | [4]; at 50.0 µM 97.8% | [4]; at 100.0 µM 95% | [5]; at 33.0 µM 95% | [5]; [18] 96% | [5]; at 50.0 µM 98.2%
inactive: [2]; at 1.2 µM -2% | [2]; at 3.7 µM -1% | [2]; at 11.0 µM 69% | [3]; at 1.2 µM 8% | [3]; at 3.7 µM 36% | [3]; at 11.0 µM 57% | [16]; at 1.2 µM -2% | [16]; at 3.7 µM 2% | [16]; at 11.0 µM 64% | [4]; at 1.2 µM -2% | [4]; at 3.7 µM 11% | [4]; [17] 57% | [5]; at 1.2 µM -3% | [5]; at 3.7 µM -1% | [5]; [17] 15% | [5]; at 11.0 µM 68%
